biological target: T1, ETS1 (UniProt P14921); experiment: ETS1 binding intensity (PBM fluorescence), ETS1 alone (arbitrary fluorescence units); higher = stronger binding; settings: ETS1 concentration 1 nM; RUNX1 concentration 0 nM
T1 sequence: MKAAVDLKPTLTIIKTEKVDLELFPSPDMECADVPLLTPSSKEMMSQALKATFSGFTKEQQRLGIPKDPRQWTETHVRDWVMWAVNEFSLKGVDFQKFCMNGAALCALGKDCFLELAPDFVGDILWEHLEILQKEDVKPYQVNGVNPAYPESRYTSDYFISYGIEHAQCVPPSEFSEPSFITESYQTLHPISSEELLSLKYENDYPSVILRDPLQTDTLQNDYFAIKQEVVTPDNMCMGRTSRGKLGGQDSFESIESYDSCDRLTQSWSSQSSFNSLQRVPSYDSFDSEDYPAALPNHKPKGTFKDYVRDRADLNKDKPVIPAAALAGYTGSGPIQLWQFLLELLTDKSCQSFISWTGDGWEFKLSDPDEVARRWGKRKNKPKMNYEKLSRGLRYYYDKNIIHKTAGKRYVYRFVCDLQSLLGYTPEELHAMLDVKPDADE

Point of comparison: TGCTTAGCGGGAAGTGCTTACACCACAAAACAAGAC, ETS1 binding intensity 678. Against it:
- GTCTTTCACTCCACTTCCGCCCCCACAAAACATACA — higher, 2850
- AGCCGTCATTCAGGATGTGGTGACAGACATGGAGAC — higher, 1200
- GGAGGTGGGGAGGAAGTTCTGAAACCACACACATTT — higher, 749
- AGCCAACAGGAAGCTGCAGAGACTAAACCACAGCAA — higher, 1150
- CGAAACGCGTTCCCCGGAAACCGCGCCCGGCTCCGA — higher, 1810
- AGGCCGCCTACAGGATGTTGGAAACCACAGGGCCCG — higher, 2910
- GAAACAATTTCCTGTACCTCTGTGGTAAAAATGATA — higher, 1040
- ACCCAGTAGGGGCCAGGATGTGGTGAAAAGAGAATT — higher, 1610
- CGGGACACAGGAAGCCGTTGTGGGGCCCCGGGGCCA — higher, 1960
- CCTGTTGATAAAACAGGATGTGGTAAAGAAGCTGGC — higher, 9030
- TGAAGTACTAGTCAAGGATGTGGTTTTACATAGCAG — lower, 586
- AGGTCGCCCTCCGGATGCGGTCCCCACACCGCCTGC — higher, 1870
- CCTTGCAGCAACGGATGTGGGTTTTTTTTTTTCTTT — higher, 4030
- GCTTGTCTTCCGGTTTCGTCGCCGCCGCAGGCGCAC — higher, 1730
- GCTGATAGAACAGGATGTGGTAAAGAAGCAGGCCAA — higher, 5330
- CGGCAGGCAAGCAGGAAACCGCGAGTGGAGAAAGGG — higher, 1960
- AGGGGAGGAACCAGGAAGTTGTGGTAAACTGTAGCA — higher, 2490
- CACCCCCCCAGTGCAGGAAGTGGTTTTCGAGGGCAG — higher, 4490
- GCTGTGCCGGCAGGATGTGGTCTTTGGTTTCTGTTT — higher, 5560
- GAAGCTCCCCAAACAGGATGTGGTTAGGGAGAGGGG — higher, 8040

From the supplement of paper PMC10681739
